# This is part of a sample that, as a whole, favours compounds with a hit. Of some 83,000 tested, about 20% had one in any assay.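 Single-dose data. Exposure time 48 hours. Values below 10 considered active.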 Values without a mark were called inactive. Calls of active or inactive are those of the source.
# How the values were obtained:
# Assay in all cases: NCI-60 one-dose screen, 48 h (100 = growth as untreated, 0 = no growth, -100 = all killed)
# Conditions in all cases: 10 µM unless noted
# [1] = system: DU-145 prostate
# [2] = system: K-562 leukemia
# [3] = system: MALME-3M melanoma
# [4] = system: MDA-MB-231 breast
# [5] = system: RXF 393 renal
# [6] = system: SF-268 CNS
# [7] = system: SF-295 CNS
# [8] = system: SF-539 CNS
# [9] = system: M14 melanoma
# [10] = system: HCT-15 colon
# [11] = system: HT29 colon
# [12] = system: SNB-75 CNS
# [13] = system: SNB-19 CNS
# [14] = system: U251 CNS
# [15] = system: PC-3 prostate
# [16] = system: SK-MEL-5 melanoma
# [17] = system: UACC-62 melanoma
# [18] = system: LOX IMVI melanoma
# [19] = system: SK-MEL-28 melanoma
Structure (SMILES),growth [1],growth [2],growth [3],growth [4],growth [5],growth [6],growth [7],growth [8],growth [9],growth [10],growth [11],growth [12],growth [13],growth [14],growth [15],growth [16],growth [17],growth [18],growth [19]
Cn1c(=O)c2c(nc3n2CCN(CCc2ccc(OCCN4CCOCC4)cc2)C3)n(C)c1=O,109%,109%,106%,104%,111%,105%,106%,109%,105%,105%,107%,101%,108%,105%,94.1%,94.2%,98.8%,97%,111%
CCCC1OC(c2ccc(C(C)C)cc2)OCC1CC (stereo not given),110%,102%,106%,107%,115%,103%,104%,96.3%,101%,103%,97%,87.6%,106%,95.7%,78.7%,104%,102%,97.7%,104%
C=CCOc1ccc(/C(O)=C2\C(=O)C(=O)N(c3nccs3)C2c2ccccc2F)cc1 (stereo not given),114%,109%,92.1%,112%,-20.5% (active),116%,85.1%,125%,82.7%,82.1%,108%,89.8%,102%,93%,114%,94.7%,76.6%,90.3%,107%
COc1cc(-c2csc(NC(=O)Nc3ccc(Cl)cc3Cl)n2)cc(OC)c1OC,46.6%,15.8%,45%,54.7%,49.9%,33.6%,19.2%,29.4%,34.9%,23%,10.8%,4.13% (active),41.7%,25.7%,18.7%,18.4%,30.9%,28.9%,62.6%
O=S(=O)(NCCNc1cc(-c2cn(-c3ccccc3)nc2-c2ccccc2)ccn1)c1cccc2ccccc12,68.9%,20.7%,60.7%,40%,55.3%,55%,35.9%,56.9%,42.9%,43.4%,23.6%,59%,67%,53.3%,15.3%,26.5%,56.5%,45.8%,62.9%
CCSc1nnc(Nc2ccc(C(C)C)cc2)s1,105%,51.8%,90.7%,92.5%,28%,112%,91.1%,90.4%,95.7%,48%,28.9%,102%,98.4%,66%,109%,78.9%,78.1%,82.5%,110%
C[N+](C)(C)c1ccc(CC2c3ccccc3-c3ccccc32)cc1,101%,70.6%,74.9%,74.7%,103%,42.4%,79.1%,25.5%,75.4%,98.1%,65.9%,-3.78% (active),23.2%,19.3%,56.1%,77.1%,81.5%,86.3%,81.3%
O=[N+]([O-])c1cccc(-c2cc(-c3cc(Br)ccc3O)[nH]n2)c1,35.1%,12.4%,5.27% (active),27%,58.1%,23.6%,40.4%,34%,35.6%,15.6%,48.3%,38.8%,25.4%,17.9%,13%,6.28% (active),15.2%,6.51% (active),42.1%
Nc1ccc(S(=O)(=O)c2ccc(Cl)cc2)cc1,104%,109%,85.7%,92.3%,113%,96.8%,98.2%,86%,96.1%,97.8%,98.1%,79.7%,93.9%,105%,89.7%,95.2%,85.8%,95.6%,102%
COc1ccc(/C(=N/O)c2cc(OC)c(OC)c(OC)c2)c(OC)c1N,39%,14.7%,53.1%,55.3%,23.2%,49.1%,6.4% (active),3.96% (active),21%,24.5%,13.7%,8.03% (active),45.2%,27.5%,19.2%,14.4%,31.7%,45%,59.2%
CC(C)CCC[C@@H](C)[C@H]1CC[C@H]2[C@@H]3CC[C@H]4C/C(=N/O)CC[C@]4(C)[C@H]3CC[C@]12C,116%,91.2%,104%,98.8%,102%,110%,101%,109%,104%,111%,105%,96.9%,104%,96.6%,83.4%,98.3%,98.6%,96.6%,116%
O=C(Nc1ccc(I)cc1)c1cccc([N+](=O)[O-])c1O,32.5%,14.7%,-4.07% (active),16.8%,31.1%,24.1%,4.77% (active),14.8%,15.7%,18.6%,28.1%,41.2%,16.8%,10.3%,7.46% (active),-44.1% (active),20.8%,8.65% (active),21.5%
COc1cc(Br)c(OC)cc1Br,106%,104%,75.4%,85.6%,116%,98.6%,94.7%,93.6%,91.5%,103%,96.4%,90.4%,108%,98.9%,91.2%,98.4%,94.8%,90%,105%
Cc1cc2c(C(C)C)c(O)c(O)c(C=NCCCCCCC(=O)O)c2c(O)c1-c1c(C)cc2c(C(C)C)c(O)c(O)c(C=NCCCCCCC(=O)O)c2c1O,51.3%,12.6%,62.8%,39.2%,34.2%,36.2%,11.9%,23.1%,37%,16.1%,19%,50.1%,21.8%,14.3%,18.4%,30.2%,28.7%,4.47% (active),40.2%
Nc1nc(N)c2nc(CNc3ccc(C(=O)CC(CCC(=O)O)C(=O)O)cc3)cnc2n1 (stereo not given),28.9%,58.3%,111%,101%,19.3%,29.7%,37.8%,20.5%,27.1%,33.3%,36.7%,71.7%,42.9%,36.2%,33.6%,22.8%,26.6%,20.5%,68.7%

# — PubChem BioAssay (NCI)
